{"source": "PubChem BioAssay (EPA / NIEHS)", "note": "Records with an inconclusive call do not appear. Calls of active or inactive are those of the source. How the source made its calls: active means hit-call score of the fitted dose curve at least 0.9, where 1 is the maximum; inconclusive means response in the unintended direction; inactive means score below 0.9."}
{"tested_on": "turtle Estrogen Receptor (ESR1), gene 101933533", "test": "ATG_trERa_XSP1: Attagene TRANS-FACTORIAL Multi-Species (XSP1) HepG2 Assay for turtle Estrogen Receptor (ESR1) (AID 2283781)", "procedure": "ATG_XSP1_multi-species_TRANS is a cell-based, multiplexed assay created by modifying the existing Attagene TRANS-FACTORIAL system to include a panel of nuclear receptors from some or all the following species: human (Homo sapiens), mouse (Mus musculus), frog (Xenopus laevis), zebrafish (Danio rerio), chicken (Gallus gallus), and turtle (Chrysemys picta). The ECOTOX-FACTORIAL format uses HepG2, a human liver cell line, with measurements taken at 24 hours after chemical dosing in a 24-well plate. Xsp1 included 3 nM 6-alpha-fluorotestosterone to partially stimulate the androgen receptor.ATG_trERa_XSP1 is one of 29 assay components measured or calculated from the ATG_XSP1_multi-species_TRANS assay. It is designed to make measurements of mRNA induction, a form of inducible reporter, as detected with fluorescence intensity signals by Reverse transcription polymerase chain reaction (RT-PCR) and Capillary electrophoresis technology.The assay endpoint ATG_trERa_XSP1 was analyzed in the positive analysis fitting direction relative to DMSO as the negative control and baseline of activity. Using a type of inducible reporter, measures of mRNA for gain-of-signal activity can be used to understand the reporter gene at the transcription factor-level as they relate to the gene ER. Furthermore, this assay endpoint can be referred to as a primary readout, because this assay has produced multiple assay endpoints where this one serves a reporter gene function. To generalize the intended target to other relatable targets, this assay endpoint is annotated to the nuclear receptor intended target family, where the subfamily is steroidal.\nHuman liver HepG2 cells are transiently transfected with multiple reporter transcription units (MRTUs) in 6-well plates using FuGene 6 reagent (Roche; 3 ml FuGene/1 mg DNA). The MRTU constructs are regulated by a cis-regulating element (promoter). […] A major difference between the CIS and TRANS system is that in CIS activities of endogenous TFs are measured, whereas the TRANS assay evaluates changes in activities of exogenous, chimeric NR-Gal4 proteins. […] At the end of 24 hour incubation, total RNA was isolated using TriZol reagent (Invitrogen). The isolated RNA is then reverse-transcribed using oligo(dT) primer and Mo-MLV reverse transcriptase (Invitrogen) with DNAse I (Ambion) treatment for 30 min. The one-tenth of the produced cDNA was amplified by PCR using Taq DNA polymerase (Invitrogen) and two reporter sequence-specific primers. The PCR products were fluorescently labeled by primer extension with 6-arboxyfluorescein (6-FAM) 5'-labeled reporter sequence-specific primer (2 min at 95 C, 20 s at 68 C and 10 min at 72 C) and these products were digested with 5U of HpaI (New England Biolabs) for 2h at 37 C. The fragments were purified using Qiaquick PCR columns (Qiagen), analyzed on an ABI 3130xL genetic analyzer (Applied Biosystems) with peak positions identified by using a set of X-rhodamine (ROX)-labeled MapMarker1000 molecular weight standards (BioVentures). The raw capillary electrophoresis data was processed using Attagraph software (Attagene)."}
{"molecule": "COP(=S)(OC)Oc1nc(Cl)c(Cl)cc1Cl", "AC50": "27.9 µM (active)"}
{"molecule": "CCCC1COC(Cn2cncn2)(c2ccc(Cl)cc2Cl)O1", "note": "(centres undefined)", "outcome": "inactive"}
{"molecule": "C#CCOS(=O)OC1CCCCC1Oc1ccc(C(C)(C)C)cc1", "note": "(centres undefined)", "AC50": "44.3 µM (active)"}
{"molecule": "CCCCOC(=O)c1ccccc1C(=O)OCCCC", "outcome": "inactive"}
{"molecule": "COc1ccc(C(c2ccc(OC)cc2)C(Cl)(Cl)Cl)cc1", "AC50": "1.32 µM (active)"}
{"molecule": "CC(C)Oc1cc(-n2nc(C(C)(C)C)oc2=O)c(Cl)cc1Cl", "AC50": "20.8 µM (active)"}
{"molecule": "CCCN(CCC)c1c([N+](=O)[O-])cc(S(N)(=O)=O)cc1[N+](=O)[O-]", "AC50": "33.4 µM (active)"}
{"molecule": "COC(=O)N(OC)c1ccccc1COc1ccn(-c2ccc(Cl)cc2)n1", "outcome": "inactive"}
{"molecule": "OC(c1ccc(Cl)cc1)(c1cncnc1)c1ccccc1Cl", "note": "(centres undefined)", "AC50": "2.12 µM (active)"}
{"molecule": "CO/C=C(/C(=O)OC)c1ccccc1Oc1cc(Oc2ccccc2C#N)ncn1", "outcome": "inactive"}
{"molecule": "C=CC1(C)OC(=O)N(c2cc(Cl)cc(Cl)c2)C1=O", "note": "(centres undefined)", "AC50": "100 µM (active)"}
{"molecule": "CC(C)(C)c1ccc(CSc2cnn(C(C)(C)C)c(=O)c2Cl)cc1", "outcome": "inactive"}
{"molecule": "CON(C)C(=O)Nc1ccc(Cl)c(Cl)c1", "AC50": "26.7 µM (active)"}
{"molecule": "CCCCC(CC)COC(=O)c1ccccc1C(=O)OCC(CC)CCCC", "note": "(centres undefined)", "outcome": "inactive"}
